# Several values for one entry are separate records, joined by “and”; a condition that tells them apart may be missing. Identical values can stand only once. Results filed as inconclusive are left out. For part of these data: Potency and affinity values are given separately. Activity calls are given as the source filed them. Rule as the data show it, unless noted: active = parasite load remaining mostly below about 12% (no sharp cut-off); inactive = mostly above about 10%.
# Legend:
# [1] = polyglutamine-triggered caspase-3 activation inhibitors, cell-based (AID 1583); conditions: polyglutamine-induced caspase-3 activation, cell assay; stronger effect = higher value;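 tested at 10 µM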
# [2] = suppressors of polyQ aggregation in yeast, 75Q-TubU reporter (AID 1593); conditions: Yeast 75Q polyglutamine aggregation reporter
# [3] = rescue of polyQ-huntingtin neuronal dysfunction in worms, whole organism, C. elegans mechanosensory neurons, N-terminal huntingtin (AID 1599); conditions: touch response, stronger effect = higher value
# [4] = inhibitors of mitochondrial cytochrome c release, biochemical, purified mitochondria (AID 1603); conditions: stronger effect = lower value;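 also: mouse liver mitochondria challenged with calcium chloride; signal normalized to the plate average as 100%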
# [5] = inhibitors of polyQ protein aggregation (AID 1604); conditions: polyglutamine-induced protein aggregation inhibition assay; stronger effect = higher value; tested at 2.5 µM
# [6] = enhancers of glutamate uptake in motor neurons, MN-1 cell line (AID 1612); conditions: MN-1 motor neuron cells, stronger effect = higher value;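 also: tested at 1 µM final; 0% = mean of DMSO vehicle wells on each plate; positive means more glutamate uptake than control and negative means less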
# [7] = reducers of polyQ inclusions in PC12 cells, cell-based, NGF-treated PC12, GFPQ80 (AID 1614); conditions: PC12 NGF-treated GFP-polyQ80 inclusion reduction;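 also: lower means fewer inclusions and 0 means no inclusions at all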
# [8] = suppressors of polyglutamine aggregation in yeast, 75Q-TubH (AID 1616); conditions: S. cerevisiae 75Q-TubH polyglutamine aggregation suppression; stronger effect = higher value
# [9] = liver-stage malaria parasite growth inhibition, primary screen, cell-based, HepG2, luciferase luminescence, HepG2 viability (AID 624349);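 also: 100% = mean of DMSO negative control wells on the same plate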; conditions: P. berghei liver stage in HepG2, luciferase luminescence, concentration not given here; parasite load remaining: stronger effect = lower value; viability: measured here: HepG2 viability without parasites
# [10] = differential killing of epithelial or mesenchymal cells, primary screen, imaging, PC-3E GFP, TEM4-18 mCherry, co-culture (AID 1345086;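 active = compounds killing one labelled cell type while sparing the other, by normalised counts and ratio limits, not self-fluorescent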;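 as to all read-outs here: cells exposed to compound for 72 h before imaging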;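 as to red/green cell ratio (normalised): normalised mesenchymal count divided by normalised epithelial count so high means epithelial killing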); conditions: imaging cell counts, at 1 µM; for red/green cell ratio (normalised): actives lie on both sides
# [11] = tested on: Aerobactin synthetase IucA (Klebsiella pneumoniae hvKP1); experiment: Biochemical IucA enzyme inhibition primary screen of the Spectrum library (AID 1346200; call rule not given here;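 also: 100% = wells without compound and 0% = wells lacking enzyme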); conditions: malachite green pyrophosphate, A620, at 8 µM, stronger effect = lower value
# [12] = sensitizers of A549 cells to miR-34 induction, primary screen, imaging, A549 dox-inducible miR-34, nuclei and caspase counts (AID 1347080;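 active = compounds whose cell count with miR-34 switched on is under 0.7 times the count with it off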); conditions: A549 miR-34 inducible, Hoechst nuclei count, 48 h
# [13] = viability rescue of complex I mutant cybrids, primary screen, cell-based, galactose medium, ATP luminescence (AID 1645843;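 active = z-score of at least 1.8 in each of two replicates, scored against plate mean and spread of sample wells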;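 also: positive z means more ATP and so rescue of galactose-driven cybrid death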); conditions: complex I mutant cybrid cells, 72 h, stronger effect = higher value
# [14] = molecular target: Mitogen-activated protein kinase 7 (Homo sapiens) (UniProt Q13164); experiment: ERK5 transactivation activators in reporter cells, primary screen, cell-based, HTS (AID 1508626;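 active = luciferase signal above three times the same-plate solvent-only control wells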;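 also: luciferase driven by Gal4-ERK5 fusion binding five Gal4 sites before minimal TATA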); conditions: HeLa Gal4-ERK5 transactivation, 18 h, at 5 µM, stronger effect = higher value
# [15] = growth inhibition of DIPG glioma cells, dose response, cell-based, SU-DIPG-XIII, MIPE5.0, CellTiter-Glo, qHTS (AID 1347064; cut-off not given, nearly all actives have AC50 up to about 23 µM); conditions: SU-DIPG-XIII viability, CellTiter-Glo ATP luminescence
# [16] = JHH-DIPG-1 glioma cell viability, MIPE5.0 library, CellTiter-Glo luminescence, qHTS (AID 1347067; cut-off not given, nearly all actives have AC50 up to about 26 µM;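 also: cells exposed to compound for 48 hours before readout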); conditions: JHH-DIPG-1 glioma viability, CellTiter-Glo ATP luminescence
# [17] = measured here: epithelial PC-3E GFP cell survival
# [18] = measured here: mesenchymal TEM4-18 mCherry cell survival
# [19] = measured here: relative caspase fold change +Dox/-Dox
# [20] = measured here: total cells with miR-34 induction, stronger effect = lower value
# [21] = measured here: total cells without miR-34 induction
# Chain of Mitogen-activated protein kinase 7 (Homo sapiens) (Q13164 whole entry, looked up, the tested form may be a part): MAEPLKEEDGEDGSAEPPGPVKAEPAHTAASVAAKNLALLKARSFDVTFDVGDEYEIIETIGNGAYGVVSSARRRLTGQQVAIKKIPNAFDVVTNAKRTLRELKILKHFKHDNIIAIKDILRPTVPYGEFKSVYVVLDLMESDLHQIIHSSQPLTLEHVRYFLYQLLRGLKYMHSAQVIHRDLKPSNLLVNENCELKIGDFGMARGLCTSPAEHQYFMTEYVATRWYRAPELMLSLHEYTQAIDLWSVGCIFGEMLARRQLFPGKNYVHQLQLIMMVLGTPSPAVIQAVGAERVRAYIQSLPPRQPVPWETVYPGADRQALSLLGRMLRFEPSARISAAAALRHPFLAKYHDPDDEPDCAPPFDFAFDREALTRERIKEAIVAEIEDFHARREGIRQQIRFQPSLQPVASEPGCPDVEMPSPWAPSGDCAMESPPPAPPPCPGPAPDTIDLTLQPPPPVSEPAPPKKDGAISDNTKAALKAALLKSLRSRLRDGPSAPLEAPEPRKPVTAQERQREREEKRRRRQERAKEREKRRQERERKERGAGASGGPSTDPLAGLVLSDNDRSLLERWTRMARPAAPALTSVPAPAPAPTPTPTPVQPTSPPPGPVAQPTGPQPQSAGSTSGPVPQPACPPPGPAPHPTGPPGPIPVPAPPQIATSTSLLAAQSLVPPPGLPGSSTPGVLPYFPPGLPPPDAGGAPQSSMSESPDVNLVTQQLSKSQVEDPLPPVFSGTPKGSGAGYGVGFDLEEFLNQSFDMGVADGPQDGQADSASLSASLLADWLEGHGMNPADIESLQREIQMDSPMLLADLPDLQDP
smiles,measurement,setting,value
O=C1CC[C@@]2(O)[C@H]3Cc4ccc(O)c5c4C2(CCN3CC2CC2)[C@H]1O5,inhibition,[1],-9.29%
same,score,[2],1.49
same,rescue above control,[3],-6.2
same,cytochrome c release ratio,[4],1.27
same,inhibition of aggregation,[5],61.5%
same,glutamate uptake change,[6],10.7%
same,inclusion score,[7],2
same,aggregation suppression score,[8],1.53
same,parasite load remaining,[9],70.5% (inactive) and 73.3% (inactive)
same,viability,[9],84.7% and 132%
same,red/green cell ratio (normalised),[10],1.24 (inactive)
same,normalised cell number,[10]; [17],1.01
same,normalised cell number,[10]; [18],1.26
same,activity remaining,[11],104% (inactive)
same,fold change,[12]; stronger effect = lower value,0.853 (inactive)
same,fold change,[12]; [19],4.3
same,cell count,[12]; [20],11500
same,cell count,[12]; [21],13400
CCN1C[C@@]2(COC)C3[C@@H](OC)[C@H]4[C@@H]1[C@]3(C(OC)C[C@H]2O)C1C[C@@]2(O)[C@H](OC(=O)c3ccccc3)C1[C@]4(OC(C)=O)[C@@H](O)[C@@H]2OC (stereo partly specified),inhibition,[1],-1.76%
same,score,[2],0.9
same,rescue above control,[3],-1.73
same,cytochrome c release ratio,[4],0.91
same,inhibition of aggregation,[5],65.4%
same,glutamate uptake change,[6],9.78%
same,inclusion score,[7],2
same,aggregation suppression score,[8],1.1
same,parasite load remaining,[9],85.5% (inactive) and 32.5% (inactive)
same,viability,[9],79.4% and 105%
same,red/green cell ratio (normalised),[10],1.07 (inactive)
same,normalised cell number,[10]; [17],1.01
same,normalised cell number,[10]; [18],1.07
same,activity remaining,[11],113% (inactive)
same,fold change,[12]; stronger effect = lower value,0.875 (inactive)
same,fold change,[12]; [19],3.63
same,cell count,[12]; [20],11000
same,cell count,[12]; [21],12600
CC1OC(=O)[C@@H](C(C)C)NC(=O)C(C(C)C)OC(=O)[C@H](C(C)C)NC(=O)C(C)OC(=O)[C@@H](C(C)C)NC(=O)C(C(C)C)OC(=O)[C@H](C(C)C)NC(=O)C(C)OC(=O)[C@@H](C(C)C)NC(=O)C(C(C)C)OC(=O)[C@H](C(C)C)NC1=O (stereo partly specified),red/green cell ratio (normalised),[10],0.92 (inactive)
same,normalised cell number,[10]; [17],0.32
same,normalised cell number,[10]; [18],0.29
same,activity remaining,[11],122% (inactive)
C=C1CC2C(CC[C@]3(C)C(=O)CCC23)[C@@]2(C)C=CC(=O)C=C12 (stereo partly specified),parasite load remaining,[9],9.27% (inactive)
same,viability,[9],99%
same,red/green cell ratio (normalised),[10],1.16 (inactive)
same,normalised cell number,[10]; [17],1.01
same,normalised cell number,[10]; [18],1.17
same,activity remaining,[11],121% (inactive)
same,fold change,[12]; stronger effect = lower value,0.911 (inactive) and 0.833 (inactive)
same,fold change,[12]; [19],1 and 2.69
same,cell count,[12]; [20],8770 and 9350
same,cell count,[12]; [21],9630 and 11200
same,z-score,[13],-1.42 (inactive)
COC(C)(C)CCC[C@H](C)C/C=C/C(C)=C/C(=O)OC(C)C,red/green cell ratio (normalised),[10],0.86 (inactive)
same,normalised cell number,[10]; [17],1.2
same,normalised cell number,[10]; [18],1.03
same,activity remaining,[11],109% (inactive)
same,luciferase signal,[14],72 AU (inactive)
C=CCN1CC[C@]23c4c5ccc(O)c4OC2C(=O)CC[C@@]3(O)[C@H]1C5 (stereo partly specified),inhibition,[1],-6.59%
same,score,[2],1.27
same,rescue above control,[3],-8.32
same,cytochrome c release ratio,[4],1.12
same,inhibition of aggregation,[5],68.2%
same,glutamate uptake change,[6],-6.41%
same,inclusion score,[7],2
same,aggregation suppression score,[8],1.13
same,parasite load remaining,[9],96.1% (inactive) and 54.5% (inactive)
same,viability,[9],79.4% and 88.1%
same,red/green cell ratio (normalised),[10],1.09 (inactive)
same,normalised cell number,[10]; [17],1.09
same,normalised cell number,[10]; [18],1.19
same,activity remaining,[11],92.9% (inactive)
same,fold change,[12]; stronger effect = lower value,0.923 (inactive)
same,fold change,[12]; [19],2.03
same,cell count,[12]; [20],11800
same,cell count,[12]; [21],12800
Nc1ncn[nH]1,red/green cell ratio (normalised),[10],1.3 (inactive)
same,normalised cell number,[10]; [17],0.82
same,normalised cell number,[10]; [18],1.07
same,activity remaining,[11],92.7% (inactive)
same,luciferase signal,[14],24 AU (inactive)
NC1C[C@H]1c1ccccc1 (stereo partly specified),inhibition,[1],-1.78%
same,score,[2],0.95
same,rescue above control,[3],2.94
same,cytochrome c release ratio,[4],0.57
same,inhibition of aggregation,[5],-4.08%
same,glutamate uptake change,[6],0.89%
same,inclusion score,[7],2
same,aggregation suppression score,[8],1.29
same,parasite load remaining,[9],139% (inactive) and 41.7% (inactive)
same,viability,[9],72.4% and 86.6%
same,red/green cell ratio (normalised),[10],1.23 (inactive)
same,normalised cell number,[10]; [17],0.99
same,normalised cell number,[10]; [18],1.22
same,activity remaining,[11],123% (inactive)
same,fold change,[12]; stronger effect = lower value,0.916 (inactive)
same,fold change,[12]; [19],1.81
same,cell count,[12]; [20],11800
same,cell count,[12]; [21],12900
COC[C@]12CN(C=O)C3[C@@H]4[C@H](OC)C1[C@]3(C1CC3(O)C(OC)C(O)C4(OC(C)=O)C1C3OC(=O)c1ccccc1)[C@@H](OC)C[C@H]2O (stereo partly specified),red/green cell ratio (normalised),[10],1 (inactive)
same,normalised cell number,[10]; [17],1.06
same,normalised cell number,[10]; [18],1.06
same,activity remaining,[11],118% (inactive)
CC1CC[C@]2(NC1)O[C@H]1CC3C4CC[C@H]5C[C@@H](O)CC[C@]5(C)C4CC[C@]3(C)[C@H]1[C@@H]2C (stereo partly specified),red/green cell ratio (normalised),"[10]; counts scaled to control wells, 1 = unselective",0.81 (inactive)
same,normalised cell number,[10]; [17],1.1
same,normalised cell number,[10]; [18],0.89
same,activity remaining,[11],96.8% (inactive)
CC(CO)NC(=O)C1C=C2c3cccc4[nH]cc(c34)C[C@H]2N(C)C1 (stereo partly specified),parasite load remaining,[9],81.6% (inactive) and 59.7% (inactive)
same,viability,[9],72.8% and 111%
same,red/green cell ratio (normalised),[10],1.15 (inactive)
same,normalised cell number,[10]; [17],0.77
same,normalised cell number,[10]; [18],0.88
same,activity remaining,[11],98.2% (inactive)
same,fold change,[12]; stronger effect = lower value,0.895 (inactive)
same,fold change,[12]; [19],3.49
same,cell count,[12]; [20],11100
same,cell count,[12]; [21],12400
CC(C)C[C@@H](CN)CC(=O)O,parasite load remaining,[9],133% (inactive) and 53% (inactive)
same,viability,[9],88.1% and 116%
same,red/green cell ratio (normalised),[10],1.06 (inactive)
same,normalised cell number,[10]; [17],1.2
same,normalised cell number,[10]; [18],1.27
same,activity remaining,[11],121% (inactive)
same,fold change,[12]; stronger effect = lower value,0.933 (inactive)
same,fold change,[12]; [19],3.45
same,cell count,[12]; [20],12300
same,cell count,[12]; [21],13200
N#CC(O[C@@H]1O[C@H](CO[C@@H]2O[C@H](CO)[C@@H](O)[C@H](O)[C@H]2O)[C@@H](O)[C@H](O)[C@H]1O)c1ccccc1 (stereo partly specified),inhibition,[1],3.65%
same,score,[2],1.42
same,rescue above control,[3],-2.1
same,cytochrome c release ratio,[4],1.2
same,inhibition of aggregation,[5],36.6%
same,glutamate uptake change,[6],14%
same,inclusion score,[7],2
same,aggregation suppression score,[8],1.51
same,parasite load remaining,[9],116% (inactive)
same,viability,[9],70.2%
same,red/green cell ratio (normalised),[10],1 (inactive)
same,normalised cell number,[10]; [17],0.94
same,normalised cell number,[10]; [18],0.94
same,activity remaining,[11],123% (inactive)
same,outcome,[15],inactive
same,outcome,[16],inactive

# Reference: PubChem BioAssay
